Shown are actives, neighbours in structure and some others; about 11% of the full set was active somewhere.
Pf growth 48h: P. falciparum growth inhibition at 48 hours (one generation) | P. falciparum luciferase growth in erythrocytes, 48 h | Potency, µM (highest dose often 28.7 µM), hits mostly inhibitors | 5.9% of 310,000 active | AID 504832
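Erythrocytes infected with P. falciparum carrying an integrated firefly luciferase reporter (2% hematocrit, 0.1% parasitemia final) were exposed to compounds in RPMI 1640 with 0.5% Albumax at 37 C, 5% CO2. Growth inhibition was scored as reduced luminescence.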
Pf growth 96h: P. falciparum growth inhibition at 96 hours; P. falciparum luciferase reporter growth, 96 h; 6.9% of 320,000 active; AID 504834; Potency, µM (titrated, usually from 28.7 µM), usual class: inhibitors
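Infected RBCs, 2% Hct / 0.05% parasitemia final; luciferase-reporter P. falciparum; cpd 96 h, 37 C, 5% CO2; luciferase detection reagent; luminescence.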
HCV inh: blocks hepatitis C virus; Huh7.5.1 HCVcc-Cre infection, luciferase reporter, 44 h; Potency, µM (doses to about 41.8 µM), hits mostly inhibitors; AID 651820; 3.4% of 340,000 active
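After 44 h co-culture of compound, cells and HCVcc-Cre (~0.5 moi), substrate is added for 15 min at room temperature and luciferase measured over 15 sec. Cells were seeded at 1,000/well and pre-cultured 4 h.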
AMA1 RON2 block: disrupts binding of P. falciparum AMA1 to RON2; AlphaScreen AMA1-biotinylated RON2 peptide binding; Potency, µM (doses to about 58.2 µM), most hits filed as inhibitors; 0.2% of 360,000 active; also: nearly all actives have a fitted effect of over 45% in size
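AMA1 (3D7) with his tag at 25 nM final met compounds first, then biotinylated RON2 peptide at 25 nM; detection used donor plus acceptor beads, 10 µg/mL apiece, read by AlphaScreen after 30 min at room temperature.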
Of the large screens only hits and unclear results are named; the others gave an inactive call. Calls follow the shape of the dose curve; as a rule, active = well fitted curve in the direction sought with a large enough effect; inconclusive = small, poorly fitted or top-dose-only effect, or another doubt; inactive = no such curve, though single readings can be large; an effect the other way counts as inactive or inconclusive.

Cc1ccc(-c2cc(C(=O)O)c3cc(Br)ccc3n2)o1	none
CN1C/C(=C/c2cccnc2)C(=O)/C(=C/c2cccnc2)C1	Pf growth 48h inconclusive, Pf growth 96h inconclusive, HCV inh inconclusive
CC(C)CCC(=O)OC1CCC2C3CCC4=CC(=O)CC[C@]4(C)C3CC[C@]12C (stereo partly drawn)	Pf growth 48h 13.5µM, Pf growth 96h 12µM (no result: HCV inh, AMA1 RON2 block)
O=C(c1ccc(-n2c(SCc3cc(F)ccc3F)nc3ccccc3c2=O)cc1)N1CCOCC1	Pf growth 48h inconclusive
CCCc1cc(=O)oc2cc(C)cc(OC(C)C(=O)NCCCN3CCOCC3)c12 (stereo not drawn)	Pf growth 48h inconclusive, Pf growth 96h inconclusive
C#CCOCCOCCOCCNc1nc(N2CCN(C(=O)CCCCCCCCCCNC(=O)[C@H]([C@@H](C)CC)n3cc(CCCCCN)nn3)CC2)nc(N2CCN(C(=O)CCCCCCCCCCNC(=O)[C@@H]([C@H](C)O)n3cc(C)nn3)CC2)n1	Pf growth 48h 0.465µM, Pf growth 96h 0.37µM
COc1ccc(C=O)cc1CN1CCCN(Cc2ccccc2F)S1(=O)=O	none
CC(=O)Nc1ccc(C(=O)N/N=C/c2cccnc2)cc1	Pf growth 96h 3.7µM
COc1ccc(OC)c(NC(=O)CSc2ccc3nnc(-c4cccnc4)n3n2)c1	Pf growth 48h inconclusive, Pf growth 96h 12µM, AMA1 RON2 block inconclusive
CCCc1nnc(NC(=O)CCC(=O)N2CCN(CCOc3ccc(C)cc3)CC2)s1	Pf growth 48h 10µM, Pf growth 96h inconclusive, HCV inh inconclusive
COC(=O)C1=C(Nc2ccc(C)cc2)C=C(C)C(C(=O)OC)C1c1ccc(OC)cc1 (stereo not drawn)	Pf growth 48h 4.1µM, Pf growth 96h inconclusive, HCV inh inconclusive
COCCCNC(=S)N1CCN(c2nc(-c3ccc(Cl)cc3)cs2)CC1	none (no result: Pf growth 48h, Pf growth 96h, HCV inh)
COC(=O)CCC(=O)c1oc2ccccc2c1NC(=O)CCCN1C(=O)c2ccccc2C1=O	Pf growth 96h 9.3µM
CC1CCN(c2ccc3nnc(CCC(=O)N4CCCCC4)n3n2)CC1	Pf growth 96h inconclusive
COc1cccc(-c2ccc(NC(=O)C3CCCN(Cc4cnn(C)c4)C3)cc2)c1 (stereo not drawn)	Pf growth 48h inconclusive, Pf growth 96h inconclusive, HCV inh 13µM
C[C@H](O)[C@@H]1CN2CCc3c([nH]c4ccccc34)[C@@H]2C[C@@H]1N(C)Cc1cc(Cl)cc(Cl)c1	none (no result: Pf growth 48h, Pf growth 96h, HCV inh)
Cc1ccc(-c2nn(-c3ccccc3)cc2CSC(=N)N)cc1	Pf growth 48h inconclusive, Pf growth 96h 1.7µM, HCV inh inconclusive
CCOC(=O)c1c(C)[nH]c(C)c1C(=O)CSc1nnc(-c2ccco2)n1Cc1ccccc1	Pf growth 48h 7.4µM, Pf growth 96h 15µM
N#Cc1c(N2CCN(C(=O)c3ccccc3Cl)CC2)nc(-c2ccccc2)c2c1CCCC2	Pf growth 48h inconclusive, Pf growth 96h inconclusive, HCV inh inconclusive
COc1cc(C(=O)Nc2cc(-c3cn4cccnc4n3)ccc2C)cc(OC)c1OC	Pf growth 96h inconclusive
CCC(C)NC(=S)Nc1ccc2nc(N3CCOCC3)cc(C)c2c1 (stereo not drawn)	HCV inh 11µM
COC(=O)c1cnn2c(C(F)(F)F)cc(-c3ccc(F)cc3)nc12	Pf growth 96h inconclusive
CC(C)C(NC(=O)c1ccc(C(C)(C)C)cc1)C(=O)N1CCC(C(N)=O)CC1 (stereo not drawn)	Pf growth 48h inconclusive, Pf growth 96h inconclusive
O=C(Nc1ccc(-c2ccccc2)cc1)c1ccco1	Pf growth 96h 4.65µM
O=C(N/N=C/c1cccnc1)c1cc(-c2ccccc2OCc2ccccc2)n[nH]1	Pf growth 48h 10µM, Pf growth 96h inconclusive, HCV inh inconclusive
C[C@@H]1CC=C[C@H]2[C@H]1C(=O)N(Cc1ccccc1)[C@H]2c1ccc2ccccc2c1Br	Pf growth 48h 10µM, Pf growth 96h inconclusive, HCV inh inconclusive
CCOc1ccc(Cc2nc(-c3nonc3N)no2)cc1OCC	Pf growth 96h 1.47µM, HCV inh inconclusive
Cn1c(=O)n(CC(=O)N2CCN(c3nnc(-c4ccccc4)c4ccccc34)CC2)c2ccccc21	Pf growth 96h 13µM, HCV inh inconclusive
CN(C)CCNc1nc2c(c(=O)[nH]c(=O)n2C)n1CC(O)COc1ccc(Cl)cc1 (stereo not drawn)	none
O=C(NC(=S)Nc1ccc(NC(=O)c2ccccc2)cc1)c1ccc(F)cc1	Pf growth 48h 6.57µM, Pf growth 96h 6.57µM, HCV inh inconclusive
Cc1ccc(S(=O)(=O)NCc2ccccc2)cc1C(=O)N(C)Cc1ccccc1F	none
CC1(OC(=O)C2CCCC2)C(=O)C=C2C=C(c3ccsc3)N(CCc3c[nH]c4ccccc34)C=C2C1=O (stereo not drawn)	Pf growth 48h 9.28µM, Pf growth 96h 13.1µM
COCc1ccc(C(=O)N2CCCC(C(=O)c3ccc(SC)cc3)C2)s1 (stereo not drawn)	Pf growth 96h inconclusive (no result: HCV inh)
CC(OC(=O)CCc1c[nH]c2ccccc12)C(=O)c1ccccc1 (stereo not drawn)	Pf growth 96h inconclusive
Cc1cc(=O)[nH]c(SCC(=O)c2c(N)n(C)c(=O)n(C)c2=O)n1	none (no result: Pf growth 96h)
Cc1ccccc1C(=O)N1CCC(C(=O)NN2C(=O)NC3(CCCCC3)C2=O)CC1	Pf growth 48h inconclusive
O=C(C1CCC(C(=O)N2CCc3ccccc32)CC1)N1CCc2ccccc21 (stereo not drawn)	Pf growth 96h 8.28µM
N#CC1=C(N)C(C#N)(C#N)C(c2cccnc2)C2CC(c3ccccc3)CC=C12 (stereo not drawn)	Pf growth 48h inconclusive, Pf growth 96h 11.7µM
COc1ccc(-c2noc(CCC(=O)O)n2)cc1	Pf growth 96h inconclusive
O=C(COc1ccc(Cl)cc1Cl)NN1C(=O)C2C3C=CC([C@@H]2C1=O)C31CC1 (stereo partly drawn)	none
Cc1cnc(-c2nc3ccccc3n2C(C(=O)NC(C)(C)C)c2ccccc2)cn1 (stereo not drawn)	none (no result: Pf growth 48h, Pf growth 96h, HCV inh)
CC(C)Cc1nnc(NC(=O)CCC(=O)NC2CCCCCC2)s1	none
O=C(COC(=O)C1CSC2(c3ccc(F)cc3)CCC(=O)N12)NC(=O)NC1CCCC1 (stereo not drawn)	none
CC(C)Cn1c(N)c(C(=O)COC(=O)c2c(O)c(Cl)cc(Cl)c2Cl)c(=O)n(C)c1=O	none
COc1ccc(C2C(C#N)=C(C)NC(C)=C2C(=O)OC(C)C)c(OC)c1 (stereo not drawn)	Pf growth 48h 7.4µM, Pf growth 96h 4.7µM
CCOc1cc(NC(=O)c2ccco2)c(OCC)cc1NC(=O)c1cc(OC)c(OC)c(OC)c1	Pf growth 48h inconclusive, HCV inh inconclusive
Cc1ccccc1CN1CCN(C(=O)CC(C)C)CC1	Pf growth 96h 10.4µM
COc1cccc(-c2nc(CS(=O)CC(=O)NCc3ccccc3Cl)c(C)o2)c1 (stereo not drawn)	HCV inh inconclusive (no result: Pf growth 48h)
O=C(NCc1ccc2c(c1)OCO2)c1cc(-c2ccccc2)c(N2CCOCC2)s1	HCV inh 14.1µM
CCC(C)(C)C1CCC2(CC1)NC(=O)N(CC(=O)NCCOc1ccccc1)C2=O (stereo not drawn)	Pf growth 48h inconclusive, Pf growth 96h inconclusive
CC(=O)Nc1ccc(OCC(O)Cn2cnc3ccccc32)cc1 (stereo not drawn)	Pf growth 96h 7.4µM
S=C(NCC1CCCO1)Nc1ccc(Nc2ccccc2)cc1 (stereo not drawn)	Pf growth 96h 11.7µM, HCV inh inconclusive, AMA1 RON2 block inconclusive
COc1ccccc1OCCNC(=O)c1ccccc1OCc1c(C)noc1C	Pf growth 96h inconclusive

Source: PubChem BioAssay
